This is part of a sample that, as a whole, favours compounds with a hit. Of some 83,000 tested, about 20% had one in any assay.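 A percent growth of 40 corresponds to 60% growth inhibition; 0 means no net growth; -100 means all cells died. Active threshold: below 10.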 A number with no mark means an inactive call. Active and inactive are the calls of the source.
Experiments:
Assay in all cases: NCI-60 one-dose screen, 48 h (100 = growth as untreated, 0 = no growth, -100 = all killed)
Details in all cases: 10 µM unless noted
SK-MEL-2 melanoma = test system: SK-MEL-2 melanoma
EKVX NSCLC = test system: EKVX NSCLC
SN12C renal = test system: SN12C renal
UO-31 renal = test system: UO-31 renal
ACHN renal = test system: ACHN renal
CAKI-1 renal = test system: CAKI-1 renal
A498 renal = test system: A498 renal
CCRF-CEM leukemia = test system: CCRF-CEM leukemia
MOLT-4 leukemia = test system: MOLT-4 leukemia
SR leukemia = test system: SR leukemia
RPMI-8226 leukemia = test system: RPMI-8226 leukemia
OVCAR-8 ovarian = test system: OVCAR-8 ovarian
OVCAR-5 ovarian = test system: OVCAR-5 ovarian
OVCAR-4 ovarian = test system: OVCAR-4 ovarian
SK-OV-3 ovarian = test system: SK-OV-3 ovarian
IGROV1 ovarian = test system: IGROV1 ovarian
OVCAR-3 ovarian = test system: OVCAR-3 ovarian
HS 578T breast = test system: HS 578T breast
NCI/ADR-RES ovarian = test system: NCI/ADR-RES ovarian
TK-10 renal = test system: TK-10 renal

Compound | growth (SK-MEL-2 melanoma) | growth (EKVX NSCLC) | growth (SN12C renal) | growth (UO-31 renal) | growth (ACHN renal) | growth (CAKI-1 renal) | growth (A498 renal) | growth (CCRF-CEM leukemia) | growth (MOLT-4 leukemia) | growth (SR leukemia) | growth (RPMI-8226 leukemia) | growth (OVCAR-8 ovarian) | growth (OVCAR-5 ovarian) | growth (OVCAR-4 ovarian) | growth (SK-OV-3 ovarian) | growth (IGROV1 ovarian) | growth (OVCAR-3 ovarian) | growth (HS 578T breast) | growth (NCI/ADR-RES ovarian) | growth (TK-10 renal) [%]
COc1ccc(C/C(C)=C(\c2ccc(Cl)cc2)c2ccc(OCCN3CCCCCC3)cc2)cc1 | 90.5% | 91.7% | 78.3% | 67.9% | 86.4% | 84.1% | 92.1% | 61.6% | 58.7% | 9.97% (active) | 54.3% | 89.4% | 82.5% | 95.7% | 103% | 78.1% | 80.4% | 98.4% | 85.7% | –
O=S(=O)(NCCCNc1cc(-c2cn(-c3ccccc3)nc2-c2ccccc2)ccn1)c1ccc(C(F)(F)F)cc1 | 79% | 46.4% | 63% | 40.4% | – | 52.4% | 70.6% | – | 29.4% | 39.3% | 44.1% | 54.6% | – | 58.7% | 68.9% | 59.2% | 72% | 61% | 46.2% | 72.3
CC/C=C\C[C@H](F)C/C=C1/C(=O)C=C[C@@H]1C/C=C\CCCC(=O)O | 65.2% | 75.1% | 44.3% | 57.5% | 39.5% | 42.5% | 106% | -7.62% (active) | -4.45% (active) | -13.2% (active) | -3.41% (active) | 11.2% | 86.1% | 83.6% | 86.4% | 65.4% | 26.9% | 84% | 9.24% (active) | –
CCCCCCCCCCCCCCCCCCSC1=CC(=O)C(OC)=C(OC)C1=O | 96.5% | 91.3% | 80.9% | 76.6% | – | 96.3% | 97.1% | 91.9% | 91.9% | – | 40.8% | 86.2% | 94.3% | 109% | 95.7% | 106% | 98.2% | – | 91.7% | 91.6
CCOC(=O)CC(=O)c1c(C)cc(C)cc1C | 93.4% | 105% | 94.1% | 92.9% | – | 97% | 96.8% | 90.9% | 78.7% | – | 90.3% | 102% | 84.1% | 113% | 105% | 108% | 117% | 91.7% | 102% | 116
CCN(CC)Cc1cc(Nc2c3ccccc3nc3cc(Cl)ccc23)ccc1O | -74.2% (active) | -55.1% (active) | -36.9% (active) | -72.9% (active) | -97.3% (active) | -75% (active) | -61.4% (active) | -11.9% (active) | -28.9% (active) | -37.1% (active) | -21.1% (active) | -60.1% (active) | -15.3% (active) | -97.8% (active) | -2.76% (active) | 2.96% (active) | -92.2% (active) | -30.9% (active) | -38.5% (active) | –
COC(/C=C/c1ccc([N+](=O)[O-])cc1)OC | 99% | 101% | 92.8% | 93.2% | 107% | 102% | 111% | 39.6% | 69.4% | 31.6% | 70% | 84.4% | 99.8% | 96.6% | 110% | – | 120% | 122% | 96% | –
O=C1/C(=C/c2ccc(Cl)c(Cl)c2)CN(C(=O)CCN2CCC(=NO)CC2)C/C1=C\c1ccc(Cl)c(Cl)c1 | -86.9% (active) | -85.1% (active) | -97.3% (active) | -95.7% (active) | -98.4% (active) | -92.1% (active) | -92% (active) | -28.2% (active) | -21.7% (active) | -14% (active) | -37.2% (active) | -95.5% (active) | -71.3% (active) | -96.6% (active) | -55.7% (active) | -63.3% (active) | -97.8% (active) | -28.5% (active) | -60.2% (active) | –
COc1ccc(/C=C/C(=O)c2c(O)c(C)c(O)c3c2OC2=CC(O)=C(C(C)=O)C(=O)[C@]23C)cc1 | -54.6% (active) | -2.89% (active) | -31.3% (active) | -22.5% (active) | 0.0747% (active) | 6.28% (active) | -56.2% (active) | -29.9% (active) | -27.9% (active) | -17.6% (active) | -28.9% (active) | -14.9% (active) | 7.96% (active) | 12.1% | -24.9% (active) | -8.12% (active) | -20.5% (active) | -9.2% (active) | -13.5% (active) | –
N#Cc1c(N)nc(N)nc1Nc1ccc(Br)cc1 | 91.1% | 44.1% | 85.1% | 65.6% | 89% | 80.1% | 106% | 61.1% | 76.5% | 102% | 97% | 101% | 115% | 94.5% | 108% | 47% | 97.6% | 70.1% | 104% | –
Cc1ccc(Nc2nc(N)nc(Nc3ccc4ccccc4c3)n2)cc1 | 50.6% | 72.1% | 40.3% | 46.4% | – | 30.3% | – | 27.8% | 47.9% | 26.8% | 48.2% | 47.7% | 79.9% | 74.7% | 58.4% | 51.4% | 8.67% (active) | 47% | 30.6% | 69
CCCCCCCCCCNC(=O)CCl | 85.7% | 95.9% | 63.8% | 58.1% | 78% | -59.4% (active) | 85.9% | 57.8% | 54.8% | 51.4% | 82.3% | 47.8% | 111% | 80.3% | 111% | 44.1% | 52.8% | 84.6% | 73% | –
CCCCCCCCCCCCCC1=NCCN1CCO | 114% | 112% | 69.2% | 54.5% | 78.1% | 90.7% | 108% | 7.19% (active) | -1.68% (active) | -4.54% (active) | 21% | 52.6% | 79.1% | 169% | 107% | 13.3% | 164% | 37.9% | 84.5% | –

Source: PubChem BioAssay (NCI)
